Test results from article PMC4336329 (PLoS ONE, 2015).
The campaign covered roughly 310,000 compounds. About 2,200 (0.71%) showed an effect of 50% or more. The effect is printed as a negative number. The sample holds strong results, similar compounds and a random draw of the others, so the mix is not that of the screen.

Molecular target: human ether-à-go-go-related gene (hERG) potassium channel (human, UniProt Q12809)
Experiment: primary screen, population patch clamp on CHO cells stably expressing hERG; higher = less effect of the substance

human ether-à-go-go-related gene (hERG) potassium channel, sequence (Q12809 whole entry, looked up): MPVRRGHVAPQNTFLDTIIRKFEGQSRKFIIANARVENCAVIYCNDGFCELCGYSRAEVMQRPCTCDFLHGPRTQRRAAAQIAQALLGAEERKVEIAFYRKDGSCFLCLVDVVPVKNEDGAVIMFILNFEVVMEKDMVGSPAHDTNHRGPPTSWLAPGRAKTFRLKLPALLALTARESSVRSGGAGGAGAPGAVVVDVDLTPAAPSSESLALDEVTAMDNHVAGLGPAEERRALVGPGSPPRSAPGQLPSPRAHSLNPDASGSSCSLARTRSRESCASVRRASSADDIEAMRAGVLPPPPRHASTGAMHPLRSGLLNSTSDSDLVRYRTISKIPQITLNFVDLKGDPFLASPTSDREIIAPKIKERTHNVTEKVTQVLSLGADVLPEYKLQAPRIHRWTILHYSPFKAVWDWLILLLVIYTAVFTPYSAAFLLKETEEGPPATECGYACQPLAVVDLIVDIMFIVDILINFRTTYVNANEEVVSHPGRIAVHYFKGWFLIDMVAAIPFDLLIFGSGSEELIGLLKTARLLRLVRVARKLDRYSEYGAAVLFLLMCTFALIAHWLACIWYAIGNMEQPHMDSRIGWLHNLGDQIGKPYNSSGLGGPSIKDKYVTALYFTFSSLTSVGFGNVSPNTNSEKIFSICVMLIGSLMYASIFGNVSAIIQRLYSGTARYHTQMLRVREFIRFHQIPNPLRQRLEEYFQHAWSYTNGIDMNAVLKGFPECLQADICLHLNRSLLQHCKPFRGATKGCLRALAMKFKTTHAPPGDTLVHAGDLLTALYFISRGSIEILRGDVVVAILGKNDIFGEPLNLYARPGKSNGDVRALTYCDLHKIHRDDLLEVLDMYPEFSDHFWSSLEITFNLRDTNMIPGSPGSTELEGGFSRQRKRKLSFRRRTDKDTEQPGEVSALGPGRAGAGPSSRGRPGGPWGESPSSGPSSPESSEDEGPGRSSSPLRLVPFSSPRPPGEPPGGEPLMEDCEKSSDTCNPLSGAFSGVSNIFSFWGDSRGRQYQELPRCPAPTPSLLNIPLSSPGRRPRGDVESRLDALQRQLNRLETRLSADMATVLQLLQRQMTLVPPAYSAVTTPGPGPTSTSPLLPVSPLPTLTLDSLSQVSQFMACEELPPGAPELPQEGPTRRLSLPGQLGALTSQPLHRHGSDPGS

Going from `Cc1nc2ccc([N+](=O)[O-])cc2c(=O)n1Cc1ccc(Br)cc1` to `Cc1nc2ccc([N+](=O)[O-])cc2c(=O)n1Cc1ccc(F)cc1`, the “hERG current change (%, negative = inhibition) at 1uM” value falls from 14.8% to -9.51%.

Going from `Cc1nc2ccc([N+](=O)[O-])cc2c(=O)n1Cc1ccc(Cl)cc1` to `COc1ccc(Cn2c(C)nc3ccc([N+](=O)[O-])cc3c2=O)cc1`, the “hERG current change (%, negative = inhibition) at 1uM” value falls from 10.5% to 5.96%.

Going from `Cc1nc2ccccc2c(=O)n1Cc1ccc([N+](=O)[O-])cc1` to `Cc1nc2ccc([N+](=O)[O-])cc2c(=O)n1Cc1ccc([N+](=O)[O-])cc1`, the “hERG current change (%, negative = inhibition) at 1uM” value falls from -64.8% to -76.5%.

First: CC(=O)Nc1cccc(N2CCCC2=O)c1
Second: CC(=O)NC(C(=O)N1CCC(c2nc3ccccc3s2)CC1)C(C)C (stereo not drawn)
The “hERG current change (%, negative = inhibition) at 1uM” value of the first is lower: 4.99% for the first, 8.96% for the second.

Compared with `O=C(CN1CCN(Cc2ccccc2)CC1)N/N=C/C=C/c1ccccc1[N+](=O)[O-]`, `O=S(=O)(c1ccccc1)N(CC(O)CN1CCCC1)c1ccccc1` (stereo not drawn) is higher in “hERG current change (%, negative = inhibition) at 1uM” value: -32.1% for the first, 3.65% for the second.

Compared with `COc1ccc(NC(=O)Nc2cc(C(=O)O)ccc2N2CC3CC(C2)c2cccc(=O)n2C3)c(OC)c1` (stereo not drawn), `COc1ccc(/C(C)=N/Nc2ccc(C(=O)O)cc2)cc1OC.O=S(=O)(O)O` is higher in “hERG current change (%, negative = inhibition) at 1uM” value: 5.08% for the first, 11.7% for the second.

Going from `CC(NC(=O)Cc1ccccc1)c1cc2c(cc1Br)OCCCO2` (stereo not drawn) to `Cl.O=S(=O)(c1ccc2ccccc2c1)N(CC(O)CN1CCOCC1)c1ccccc1` (stereo not drawn), the “hERG current change (%, negative = inhibition) at 1uM” value falls from 6.49% to -21.2%.

First: CCOC(=O)Cn1nc(C)c(NC(=O)COc2ccc(OC)cc2)c1C
Second: COC(=O)CCCNS(=O)(=O)c1ccc2ccccc2c1
The “hERG current change (%, negative = inhibition) at 1uM” value of the first is lower: 4.48% for the first, 10.7% for the second.

Compared with `CC(C)(C)Nc1nc(Cl)nc(N(C#N)CN2C(=O)c3ccccc3S2(=O)=O)n1`, `CNc1ncc(-c2nnnn2-c2ccccc2)c(-c2ccccc2)n1` is lower in “hERG current change (%, negative = inhibition) at 1uM” value: 16.1% for the first, 8.07% for the second.

Compared with `CCN(CC)S(=O)(=O)c1cc(C)ccc1NC(=S)Nc1cccnc1`, `COc1ccccc1N(CC(O)CN1CCCCC1)S(=O)(=O)c1ccc(C)cc1` (stereo not drawn) is lower in “hERG current change (%, negative = inhibition) at 1uM” value: 3.41% for the first, 2.61% for the second.

First: Cc1ccc(N(CC(O)CN2CCOCC2)S(=O)(=O)c2ccc([N+](=O)[O-])cc2)cc1 (stereo not drawn)
Second: COc1ccc(N(CC(O)CN2CCOCC2)S(=O)(=O)c2ccc(C)cc2)cc1 (stereo not drawn)
The “hERG current change (%, negative = inhibition) at 1uM” value of the first is lower: -49.1% for the first, -6.48% for the second.

Compared with `Cc1ccc(N(CC(O)CN2CCCCC2)S(=O)(=O)c2ccc(C)cc2)cc1` (stereo not drawn), `Cc1ccc(N(CC(O)CN2CCCC2)S(=O)(=O)c2ccc(C)cc2)cc1.Cl` (stereo not drawn) is lower in “hERG current change (%, negative = inhibition) at 1uM” value: 12.8% for the first, -81.7% for the second.

Going from `Cc1ccc(S(=O)(=O)N(CC(O)CN2CCCCC2)c2ccccc2)cc1.Cl` (stereo not drawn) to `Cc1ccc(S(=O)(=O)N(CC(O)CN2CCCC2)c2ccccc2)cc1` (stereo not drawn), the “hERG current change (%, negative = inhibition) at 1uM” value rises from -60.5% to -44.8%.

Compared with `Cl.O=S(=O)(c1ccccc1)N(CC(O)CN1CCCCC1)c1ccccc1` (stereo not drawn), `Cc1ccccc1S(=O)(=O)N(CC(O)CN1CCCCC1)c1ccccc1` (stereo not drawn) is lower in “hERG current change (%, negative = inhibition) at 1uM” value: -21% for the first, -71.2% for the second.

First: Cc1ccc(N(CC(O)CN2CCOCC2)S(=O)(=O)c2ccc3ccccc3c2)cc1 (stereo not drawn)
Second: Cc1ccc(N(CC(O)CN2CCCC2)S(=O)(=O)c2ccccc2)cc1 (stereo not drawn)
The “hERG current change (%, negative = inhibition) at 1uM” value of the first is lower: -55.6% for the first, -47.4% for the second.

Compared with `Cc1ccc(S(=O)(=O)N(CC(O)CN2CCOCC2)c2cc(Cl)ccc2Cl)cc1.Cl` (stereo not drawn), `COc1ccc(N(CC(O)CN2CCCCC2)S(=O)(=O)c2ccc(C)cc2)cc1` (stereo not drawn) is lower in “hERG current change (%, negative = inhibition) at 1uM” value: -2.22% for the first, -82.9% for the second.

Compared with `O=S(=O)(c1ccccc1)N(CC(O)CN1CCOCC1)c1ccccc1` (stereo not drawn), `Cc1ccc(N(CC(O)CN2CCCCC2)S(=O)(=O)c2ccccc2)cc1` (stereo not drawn) is lower in “hERG current change (%, negative = inhibition) at 1uM” value: 9.04% for the first, -68.7% for the second.

Compared with `Cc1ccc(-n2nc(C)c3c2OC(N)=C(C#N)C3c2cccs2)cc1` (stereo not drawn), `Cc1ccc(-c2oc3ncnc(N)c3c2-c2ccc(C)cc2)cc1` is lower in “hERG current change (%, negative = inhibition) at 1uM” value: 9.08% for the first, -3.25% for the second.

Compared with `CC1=CC2=NC(=O)CC(C)(C(=O)N(CC(=O)NC(C)(C)C)Cc3cccs3)N2C=C1` (stereo not drawn), `Cn1c(SCC(=O)NCC2CCCO2)ncc(C(=O)Nc2ccc(F)cc2)c1=O` (stereo not drawn) is higher in “hERG current change (%, negative = inhibition) at 1uM” value: -2.79% for the first, 5.38% for the second.

Going from `Cc1ccc(N2CCN(c3ncccc3[N+](=O)[O-])CC2)c(C)c1` to `Cc1ccc(N(CC(O)CN2CCCCC2)S(=O)(=O)c2ccccc2[N+](=O)[O-])cc1` (stereo not drawn), the “hERG current change (%, negative = inhibition) at 1uM” value falls from 17.2% to -48.8%.

First: Cc1cc(C)nc(SCc2n[nH]c(=S)n2C)n1
Second: CCOC(=O)C1=C(N)OC2=C(C(=O)CC(C)(C)C2)C1c1ccco1 (stereo not drawn)
The “hERG current change (%, negative = inhibition) at 1uM” value of the first is higher: 7.9% for the first, -7.98% for the second.

Compared with `FC(F)(F)c1ccccc1NC(=S)N1CCN(c2ncccn2)CC1`, `O=C(NNC(=O)c1cccs1)c1ccccc1` is lower in “hERG current change (%, negative = inhibition) at 1uM” value: 11.5% for the first, 5.51% for the second.

Compared with `Cc1c(C(=O)OC2CCCCC2)sc2nc[nH]c(=O)c12`, `COCCN(CC1CCCN(C2Cc3ccccc3C2)C1)C(=O)c1ccc(C(C)=O)cc1` (stereo not drawn) is lower in “hERG current change (%, negative = inhibition) at 1uM” value: 16% for the first, -51.9% for the second.

First: CN1C[C@H](CNC(=O)OCc2ccccc2)C[C@@H]2c3cccc4c3c(cn4C)C[C@H]21
Second: CCNC(=O)N(CCOC)CC1CCCN(C2Cc3ccccc3C2)C1 (stereo not drawn)
The “hERG current change (%, negative = inhibition) at 1uM” value of the first is lower: -1.63% for the first, 11.7% for the second.

Compared with `COCCN(CC1CCCN(C2Cc3ccccc3C2)C1)C(=O)CSC` (stereo not drawn), `COCCN(CC1CCCN(C2Cc3ccccc3C2)C1)C(=O)CCSC` (stereo not drawn) is lower in “hERG current change (%, negative = inhibition) at 1uM” value: 7.99% for the first, -4.27% for the second.

Going from `COCCN(CC1CCCN(C2Cc3ccccc3C2)C1)C(=O)CCC(C)=O` (stereo not drawn) to `COCCN(CC1CCCN(C2Cc3ccccc3C2)C1)C(=O)CCC(N)=O` (stereo not drawn), the “hERG current change (%, negative = inhibition) at 1uM” value falls from 7.77% to -70.8%.

Going from `N#Cc1ccccc1NC(=O)C1SC(=Nc2ccccc2)C(C(=O)Nc2ccc(Cl)cc2)=C1N` (stereo not drawn) to `CC(C)N(CC#CC(O)(c1ccccc1)c1ccccc1)C(C)C`, the “hERG current change (%, negative = inhibition) at 1uM” value falls from 6.56% to -38.1%.
